# Values joined by “and” are separate entries in the source; they are usually repeats but may differ in a detail not shown here. Equal values may be shown once. Inconclusive results are not listed. Active and inactive are the calls of the source. Unless noted, calls come from the whole dose curve; as a rule, active = well fitted curve in the direction sought with a large enough effect; inconclusive = small, poorly fitted or top-dose-only effect, or another doubt; inactive = no such curve, though single readings can be large; an effect the other way counts as inactive or inconclusive.
# What was measured:
# [1] = target: DNA repair nuclease/redox regulator APEX1 (Homo sapiens) (UniProt P27695); test: qHTS Validation Assay for Inhibitors of the Human Apurinic/apyrimidinic Endonuclease 1 (APE1) (AID 1705; note: potency is the fitted concentration of half-maximal effect); details: purified APE1 endonuclease activity, fluorescence, titration; series mostly up to 57.1 µM
# DNA repair nuclease/redox regulator APEX1 (Homo sapiens), sequence (P27695 whole entry, looked up): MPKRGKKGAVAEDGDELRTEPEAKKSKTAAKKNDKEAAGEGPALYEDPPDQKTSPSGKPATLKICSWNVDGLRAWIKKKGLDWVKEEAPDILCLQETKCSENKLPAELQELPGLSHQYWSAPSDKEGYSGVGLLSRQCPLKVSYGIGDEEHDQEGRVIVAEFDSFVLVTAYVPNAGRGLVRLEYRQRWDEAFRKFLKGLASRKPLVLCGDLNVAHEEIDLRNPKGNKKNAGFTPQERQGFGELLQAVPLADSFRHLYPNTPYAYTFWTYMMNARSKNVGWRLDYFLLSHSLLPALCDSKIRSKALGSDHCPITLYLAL
# Procedure, shortened: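 Activity read as rising fluorescence (598 nm emission, 525 nm excitation) from incision of a TAMRA/BHQ-2 duplex carrying a THF abasic site (50 nM). Compound and enzyme sat 15 min at RT before substrate start; signal change between first and third 60-s reads.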
# [2] = target: Endonuclease 4 (Escherichia coli (strain K12)) (UniProt P0A6C1); test: Counterscreen for APE1 Inhibitors: qHTS Validation Assay for Inhibitors of Endonuclease IV (AID 1708); note: % is set by controls: 0 for no effect and ±100 for the full control effect; details: E. coli endonuclease IV, DNA cleavage fluorescence; series mostly up to 57.1 µM
# Procedure, shortened: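 E. coli EndoIV at 2 nM final, preincubated 15 min at room temperature with compound, then 50 nM TAMRA/BHQ-2 THF abasic-site duplex added. Buffer: 50 mM Tris-HCl pH 7.5, 50 mM NaCl, 2 mM MgCl2, 1 mM DTT, 0.01% Tween-20. Kinetic fluorescence increase, third minus first read.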
# [3] = Cytometry Cell-Based qHTS for Inhibitors of the mTORC1 Signaling Pathway in MEF cells (AID 2668); details: mTORC1 pathway readout; series mostly up to 38.3 µM; note: potency is the fitted concentration of half-maximal effect
# Procedure, shortened: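 Phospho-rpS6 (Ser235/236) immunofluorescence over PI signal, scored as % positive cells using thresholds from 7.5 nM rapamycin and DMSO wells, after 24 h compound exposure of WT-Tsc2-rescued Tsc2-/-, p53-/- MEFs. PI cell count recorded for viability.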
# [4] = target: Thioredoxin reductase 1, cytoplasmic (Rattus norvegicus) (UniProt O89049); test: qHTS Assay for Inhibitors of Mammalian Selenoprotein Thioredoxin Reductase 1 (TrxR1) (AID 488773); details: purified TrxR1 enzyme activity; Potency: inhibition; series mostly up to 57.1 µM; note: nearly all actives have a fitted effect of over 40% in size; note: potency is the fitted concentration of half-maximal effect
# Thioredoxin reductase 1, cytoplasmic (Rattus norvegicus), sequence (O89049 whole entry, looked up): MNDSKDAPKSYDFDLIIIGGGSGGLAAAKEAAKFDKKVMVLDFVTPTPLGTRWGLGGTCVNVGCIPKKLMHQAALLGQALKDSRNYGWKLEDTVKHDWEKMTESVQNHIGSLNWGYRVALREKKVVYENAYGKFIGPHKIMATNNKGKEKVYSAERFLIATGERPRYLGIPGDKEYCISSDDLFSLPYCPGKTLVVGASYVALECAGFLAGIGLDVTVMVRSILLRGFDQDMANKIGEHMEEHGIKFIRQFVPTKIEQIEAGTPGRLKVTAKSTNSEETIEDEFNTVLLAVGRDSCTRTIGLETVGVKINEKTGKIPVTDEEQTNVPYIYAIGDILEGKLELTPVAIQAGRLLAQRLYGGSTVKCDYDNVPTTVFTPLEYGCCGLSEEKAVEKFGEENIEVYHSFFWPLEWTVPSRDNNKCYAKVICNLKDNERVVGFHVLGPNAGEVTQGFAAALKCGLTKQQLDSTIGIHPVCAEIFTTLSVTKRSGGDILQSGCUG
# Procedure, shortened: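 Steps: enzyme (90 nM) plus NADPH (400 uM final), 5 min at ~22 deg C; compound added, 15 min; selenite (400 uM final) added; fluorescence followed for 8 min. Concentration-response curves derived from the normalized delta values.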
# [5] = qHTS for Activators of Parkin Expression: LOPAC Validation Assay (FLuc Reporter) (AID 720573;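 note: 0% = DMSO and 100% = positive control compounds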); details: Cell line, PRKN promoter firefly luciferase reporter, vehicle wells = 0, positive control = 100%; series mostly up to 46.1 µM
# Procedure, shortened: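 FLuc signal from Parkin-promoter coincidence reporter neuronal cells, normalized to DMSO and positive control (100%). Cells (1,500/well) pre-incubated 24 h, then exposed to LOPAC compounds in 7-point dose response for 24 h at 37 C, 5% CO2.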
# [6] = qHTS for differential inhibitors of proliferation of Plasmodium falciparum line 3D7 (AID 1876); note: potency is the fitted concentration of half-maximal effect; details: P. falciparum 3D7 proliferation inhibition; series mostly up to 28.7 µM
# [7] = qHTS for differential inhibitors of proliferation of Plasmodium falciparum line 7G8 (AID 1815); details: Plasmodium falciparum 7G8 proliferation inhibition; series mostly up to 28.7 µM;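 note: potency is the fitted concentration of half-maximal effect; parasite growth measured after three days of incubation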
# [8] = qHTS for differential inhibitors of proliferation of Plasmodium falciparum line Dd2 (AID 1882); details: Potency: Plasmodium falciparum Dd2 proliferation inhibition; series mostly up to 28.7 µM; note: potency is the fitted concentration of half-maximal effect; nearly all actives have a fitted effect of over 65% in size
# Procedure, shortened: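 Dd2-infected erythrocytes (0.3% parasitemia, 2.5% hematocrit final) incubated with compound 72 h at 37 C, 5% CO2; lysed with saponin/Triton buffer containing SYBR Green I, incubated overnight in the dark, then read by fluorescence (485/535 nm). Normalized to 0.29 uM artemisinin and DMSO.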
# [9] = qHTS for differential inhibitors of proliferation of Plasmodium falciparum line HB3 (AID 1886); details: Potency: Plasmodium falciparum HB3 proliferation inhibition; series mostly up to 28.7 µM;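 note: potency is the fitted concentration of half-maximal effect; parasites grown with compound for 72 h before SYBR Green readout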
# [10] = target: Glucocorticoid receptor (Homo sapiens) (UniProt P04150); test: qHTS assay for small molecule agonists of glucocorticoid receptor signaling (AID 588532; active = well fitted curve in the direction sought with a large enough effect in the signal ratio, with a control signal flat; the % refers to the signal ratio;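 note: 100% = dexamethasone at 0.1 µM and 0% = DMSO only wells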); details: HeLa MMTV-bla, beta-lactamase ratio, agonist, 18 h; stronger effect = higher value; percent of dexamethasone control, DMSO zero
# Glucocorticoid receptor (Homo sapiens), sequence (P04150 whole entry, looked up): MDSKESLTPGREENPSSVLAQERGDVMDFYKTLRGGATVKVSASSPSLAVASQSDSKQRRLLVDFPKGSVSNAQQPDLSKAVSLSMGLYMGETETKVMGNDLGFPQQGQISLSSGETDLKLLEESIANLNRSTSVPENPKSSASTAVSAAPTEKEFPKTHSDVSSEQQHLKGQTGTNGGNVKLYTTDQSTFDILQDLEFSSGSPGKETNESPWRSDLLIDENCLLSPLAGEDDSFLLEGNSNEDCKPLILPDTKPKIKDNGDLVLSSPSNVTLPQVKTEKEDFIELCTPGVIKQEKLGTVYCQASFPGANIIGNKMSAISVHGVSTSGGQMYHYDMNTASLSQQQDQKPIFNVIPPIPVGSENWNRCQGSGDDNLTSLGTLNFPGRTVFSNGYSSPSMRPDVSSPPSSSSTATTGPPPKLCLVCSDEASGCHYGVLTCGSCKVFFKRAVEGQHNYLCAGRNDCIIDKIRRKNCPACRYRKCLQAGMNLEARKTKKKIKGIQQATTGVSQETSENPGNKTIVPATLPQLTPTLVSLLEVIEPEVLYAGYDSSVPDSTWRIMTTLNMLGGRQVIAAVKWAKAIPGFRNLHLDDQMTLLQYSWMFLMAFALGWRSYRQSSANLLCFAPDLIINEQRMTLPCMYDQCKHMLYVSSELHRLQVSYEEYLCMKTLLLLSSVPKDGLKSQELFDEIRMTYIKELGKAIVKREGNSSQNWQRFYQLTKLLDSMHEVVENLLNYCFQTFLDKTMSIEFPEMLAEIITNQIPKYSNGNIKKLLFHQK
# Procedure, shortened: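 MMTV-bla HeLa beta-lactamase reporter cells in 1% charcoal/dextran FBS medium, compounds up to 92 uM for 18 h at 37 C, CCF4 readout; normalized to 0.1 uM dexamethasone (100%), EC50 and efficacy from Hill fits.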
# [11] = qHTS assay for small molecule agonists of retinoid X receptor alpha signaling (AID 588544; calls by dose curve;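 for activation: 0% = DMSO basal wells and 100% = reference agonist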); details: HEK293T RXRa-UAS-bla, beta-lactamase reporter, 18 h; 530 nm emission
# [12] = target: Retinoic acid receptor RXR-alpha (Homo sapiens) (UniProt P19793); test: as above; details: HEK293T RXRa-UAS-bla, beta-lactamase reporter, 18 h; series mostly up to 76.7 µM
# Retinoic acid receptor RXR-alpha (Homo sapiens), sequence (P19793 whole entry, looked up): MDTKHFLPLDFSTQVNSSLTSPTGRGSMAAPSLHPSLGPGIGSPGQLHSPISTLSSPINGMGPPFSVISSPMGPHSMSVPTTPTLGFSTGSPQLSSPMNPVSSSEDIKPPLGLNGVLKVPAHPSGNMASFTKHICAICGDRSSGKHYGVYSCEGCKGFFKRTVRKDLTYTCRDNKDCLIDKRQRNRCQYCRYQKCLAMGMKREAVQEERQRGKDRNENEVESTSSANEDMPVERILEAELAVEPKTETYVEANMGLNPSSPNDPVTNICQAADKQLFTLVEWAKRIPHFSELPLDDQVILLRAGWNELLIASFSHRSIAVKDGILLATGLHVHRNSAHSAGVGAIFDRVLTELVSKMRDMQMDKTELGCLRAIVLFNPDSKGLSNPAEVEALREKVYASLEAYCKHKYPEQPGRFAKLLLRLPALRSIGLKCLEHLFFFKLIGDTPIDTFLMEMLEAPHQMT
# [13] = target: Nuclear receptor subfamily 1 group I member 2 (Rattus norvegicus) (UniProt Q9R1A7); test: qHTS assay for small molecule activators of the rat pregnane X receptor (rPXR) signaling pathway (AID 651751; call rule not given here; note: 0% is about no effect); details: rPXR reporter cells, luciferase (One-Glo), 24 h
# Nuclear receptor subfamily 1 group I member 2 (Rattus norvegicus), sequence (Q9R1A7 whole entry, looked up): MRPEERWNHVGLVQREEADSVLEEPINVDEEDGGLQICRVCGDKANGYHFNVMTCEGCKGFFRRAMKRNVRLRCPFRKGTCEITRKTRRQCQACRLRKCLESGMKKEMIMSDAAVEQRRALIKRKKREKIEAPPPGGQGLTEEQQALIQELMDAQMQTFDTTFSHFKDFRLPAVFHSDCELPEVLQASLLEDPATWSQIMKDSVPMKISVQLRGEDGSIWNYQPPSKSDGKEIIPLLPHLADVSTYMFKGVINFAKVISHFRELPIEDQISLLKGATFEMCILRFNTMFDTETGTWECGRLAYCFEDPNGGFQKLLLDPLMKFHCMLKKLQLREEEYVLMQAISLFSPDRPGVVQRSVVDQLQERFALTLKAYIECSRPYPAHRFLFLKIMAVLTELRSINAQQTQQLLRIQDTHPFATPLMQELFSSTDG
# [14] = qHTS assay for small molecule activators of the human pregnane X receptor (PXR) signaling pathway (AID 720659; call rule not given here; note: 0% is about no effect); details: DPX-2 HepG2 CYP3A4-luciferase, 24 h; series mostly up to 92.3 µM
# [15] = target: Vitamin D3 receptor (Homo sapiens) (UniProt P11473); test: qHTS assay for small molecule antagonists of vitamin D receptor signaling (AID 588541; calls by dose curve;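 note: receptor activated by calcitriol during compound treatment; % is set by controls: 0 for no effect and ±100 for the full control effect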); details: HEK293T VDR-UAS-bla, beta-lactamase ratio, antagonist mode; series mostly up to 76.7 µM
# Vitamin D3 receptor (Homo sapiens), sequence (P11473 whole entry, looked up): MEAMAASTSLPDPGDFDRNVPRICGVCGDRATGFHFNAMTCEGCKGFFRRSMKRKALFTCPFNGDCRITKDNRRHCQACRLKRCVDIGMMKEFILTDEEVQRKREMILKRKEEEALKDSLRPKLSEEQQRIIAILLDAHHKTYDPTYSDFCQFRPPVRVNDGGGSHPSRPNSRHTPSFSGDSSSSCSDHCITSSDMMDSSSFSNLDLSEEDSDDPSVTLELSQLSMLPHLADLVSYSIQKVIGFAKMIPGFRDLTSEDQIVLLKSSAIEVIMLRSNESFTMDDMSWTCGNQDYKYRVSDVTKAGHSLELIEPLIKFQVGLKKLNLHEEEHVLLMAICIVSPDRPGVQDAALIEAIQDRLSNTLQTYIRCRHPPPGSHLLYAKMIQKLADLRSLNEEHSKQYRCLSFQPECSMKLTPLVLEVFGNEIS
# Procedure, shortened: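 VDR-UAS-bla HEK293T cells in 2% charcoal-stripped FBS were stimulated with 1-alpha,25-dihydroxyvitamin D3 (3 nM final) plus compound for 16 h at 37 C. The beta-lactamase CCF4 readout was normalized to 50 nM agonist and DMSO, and Hill fits gave IC50.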
# [16] = target: Vitamin D3 receptor (Homo sapiens) (UniProt P11473); test: qHTS assay for small molecule agonists of vitamin D receptor signaling (AID 588543; calls by dose curve;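 note: 0% = DMSO basal and 100% = reference agonist control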); details: HEK293T VDR-UAS-bla, beta-lactamase ratio, 16 h; series mostly up to 76.8 µM
# Procedure, shortened: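 Agonist-mode beta-lactamase reporter: HEK293T VDR-UAS-bla cells in charcoal-stripped 2% FBS, compound series 16 h 37 C, CCF4 2 h RT. EC50 from Hill fit, scaled against DMSO and 50 nM calcitriol control.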
# [17] = qHTS assay for small molecule activators of the p53 signaling pathway (AID 651743; active = well fitted activation curve with a large enough effect in the signal ratio, not every such curve was filed as active; the % refers to the signal ratio; note: % of control where 0% means no effect); details: HCT-116 p53RE-bla, beta-lactamase FRET ratio, 16 h; activation: stronger effect = higher value
# Procedure, shortened: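 p53RE-bla HCT-116 cells carrying a beta-lactamase reporter under p53 response elements were exposed to compounds for 16 hours at 37 C. Reporter activity read as fluorescence after 2 hours at room temperature with LiveBLAzer B/G FRET substrate.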
# [18] = target: Ferritin light chain (Equus caballus) (UniProt P02791); test: qHTS Validation Assay for Identification of Novel General Anesthetics (AID 2323); details: horse apoferritin, anesthetic-site fluorescent probe displacement; series mostly up to 76.9 µM; note: % is set by controls: 0 for no effect and ±100 for the full control effect
# Ferritin light chain (Equus caballus), sequence (P02791 2-175 limits assumed): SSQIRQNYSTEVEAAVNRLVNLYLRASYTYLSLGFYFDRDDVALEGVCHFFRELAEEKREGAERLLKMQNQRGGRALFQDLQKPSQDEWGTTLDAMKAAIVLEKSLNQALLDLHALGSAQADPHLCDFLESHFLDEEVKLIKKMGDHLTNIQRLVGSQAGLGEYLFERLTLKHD
# Procedure, shortened: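 Competitive displacement of the profluorescent anesthetic 1-AMA (50% saturated, PBS) from 10 uM apoferritin, 10 min, room temperature. Activity is normalized 380/535 nm fluorescence; concentration-response fitted with a four-parameter Hill equation.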
# [19] = qHTS assay for small molecule antagonists of peroxisome proliferator-activated receptor delta signaling (AID 588535; active = well fitted inhibition curve with a large enough effect in the signal ratio, with a control signal flat, not every such curve was filed as active; the % refers to the signal ratio;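 for max response: cells co-treated with a PPAR-delta agonist as stimulator during compound exposure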); details: HEK293T PPARd-UAS-bla, beta-lactamase FRET ratio, 18 h; 460 nm channel
# Procedure, shortened: (§1)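 Antagonist-mode beta-lactamase reporter (GeneBLAzer PPAR-delta-UAS-bla) in HEK293T cells, 2% charcoal/dextran FBS, 4000 cells/well. Compound titrations, 18 h at 37 C; CCF4 ratio read, IC50 and efficacy from Hill fits.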
# [20] = target: Peroxisome proliferator-activated receptor delta (Homo sapiens) (UniProt Q03181); test: as above; details: HEK293T PPARd-UAS-bla, beta-lactamase FRET ratio, 18 h; series mostly up to 76.7 µM
# Peroxisome proliferator-activated receptor delta (Homo sapiens), sequence (Q03181 whole entry, looked up): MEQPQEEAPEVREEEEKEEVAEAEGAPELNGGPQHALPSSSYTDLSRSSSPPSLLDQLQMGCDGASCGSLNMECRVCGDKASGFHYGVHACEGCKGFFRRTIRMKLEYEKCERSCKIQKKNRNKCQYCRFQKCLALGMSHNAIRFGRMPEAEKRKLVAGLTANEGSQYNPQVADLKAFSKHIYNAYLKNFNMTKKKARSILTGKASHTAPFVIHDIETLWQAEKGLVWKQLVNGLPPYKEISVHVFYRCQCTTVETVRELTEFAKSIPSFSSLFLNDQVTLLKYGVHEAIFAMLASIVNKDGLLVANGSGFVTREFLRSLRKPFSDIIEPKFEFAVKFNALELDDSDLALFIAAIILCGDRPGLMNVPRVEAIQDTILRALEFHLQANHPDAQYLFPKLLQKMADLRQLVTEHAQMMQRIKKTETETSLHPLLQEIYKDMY
# Procedure, shortened: as §1
smiles,measurement,setting,value
Oc1ccccc1O,Potency,[1],35.5 µM (active)
same,outcome,[2],inactive
same,Potency,[3],10.4 µM (active)
same,Potency,[4],11.9 µM (active)
same,outcome,[5],inactive
NO,Potency,[1],inactive
same,Potency,[6],12.6 µM (active)
N#C/C(=C\c1ccc(O)c(O)c1)C(=O)NCCCNC(=O)/C(C#N)=C/c1ccc(O)c(O)c1,outcome,[2],inactive
same,Potency,[7],2.82 µM (active)
same,Potency,[6],2.24 µM (active)
same,Potency,[8],3.16 µM (active)
same,Potency,[9],2 µM (active)
CC(C)COC(=O)c1ccccc1C(=O)OCC(C)C,activation,[10],-1.08% (inactive)
same,max response,[11],-12.5%
same,outcome,[12],inactive
same,max response,[13],-3.74% (inactive)
same,outcome,[14],inactive
CN1[C@@H](CC(=O)c2ccccc2)CCC[C@H]1C[C@H](O)c1ccccc1,Potency,[7],6.31 µM (active)
same,Potency,[8],8.91 µM (active)
CCOC(=O)c1ccccc1N,activation,[10],0.622% (inactive)
same,outcome,[15],inactive
same,Potency,[16],inactive
same,max response,[11],-10.9%
same,outcome,[12],inactive
same,max response,[13],-1.87% (inactive)
same,outcome,[14],inactive
Oc1ccccc1Cl,outcome,[15],inactive
same,Potency,[16],inactive
same,max response,[11],8.5%
same,outcome,[12],inactive
same,activation,[17],-5.71% (inactive)
same,max response,[13],0.452% (inactive)
same,outcome,[14],inactive
COC1=CC(=O)OC(CCc2ccc3c(c2)OCO3)C1 (stereo unspecified),activation,[10],3.34% (inactive)
same,activation,[17],-6.75% (inactive)
Nc1nc2[nH]c(=O)cnc2c(=O)[nH]1,outcome,[18],inactive
same,Potency,[4],inactive
COc1cc([C@@H]2c3cc4c(cc3[C@H](O)C3COC(=O)[C@@H]32)OCO4)cc(OC)c1OC (stereo partly specified),Potency,[9],15.8 µM (active)
same,Potency,[3],0.0465 µM (active)
c1ccc(Nc2ccc3ccccc3c2)cc1,activation,[10],-2.76% (inactive) and -2.2% (inactive)
same,max response,[19],41.7% and -2.21%
same,outcome,[20],inactive
same,activation,[17],-2.23% (inactive) and -2.96% (inactive)
O=c1oc(Cl)c(Cl)c2ccccc12,Potency,[4],7.52 µM (active)
same,outcome,[5],inactive
CC(=O)/C=C/c1ccccc1,max response,[19],11.6%
same,outcome,[20],inactive
same,outcome,[15],inactive
same,Potency,[16],inactive
same,max response,[11],-2.3%
same,outcome,[12],inactive
same,max response,[13],-0.846% (inactive)
same,outcome,[14],inactive
Nc1nc2ccc(Cl)cc2c2nc(-c3ccco3)nn12,outcome,[18],inactive
same,Potency,[3],5.85 µM (active)
c1ccc2c(c1)-c1cccc3cccc-2c13,max response,[19],27.3%
same,outcome,[20],inactive
same,outcome,[15],inactive
same,Potency,[16],inactive
same,activation,[17],5.47% (inactive) and -0.395% (inactive)
CCCCCCCCCC[Si](C)(C)CCC(=O)NC(Cc1ccc(C)cc1)c1ccccc1 (stereo unspecified),Potency,[7],3.55 µM (active)
same,Potency,[6],2.82 µM (active)
same,Potency,[8],5.01 µM (active)
same,Potency,[9],2.82 µM (active)
same,outcome,[18],inactive
COc1ccc2c(c1)CCC1C2CC[C@@]2(C)C1CC[C@@H]2NCCCCCCN1C(=O)C=CC1=O (stereo partly specified),outcome,[5],inactive

# Reference: PubChem BioAssay (NCATS)
